# Data published in ChEMBL document CHEMBL4513216, “Probing the Open Global Health Chemical Diversity Library for Multistage-Active Starting Points for Next-Generation Antimalarials” (ACS Infect Dis, 2020).
# Among all 69,000 compounds or so, about 8,600 (12%) showed an effect of 50% or more. Many of the other results were omitted from the sample, so strong results are more common in it than they were.
# Tested on: Plasmodium berghei
# Assay: Screen against P. berghei liver stage (PbLuc), transformed with Luciferase, at 10uM
# Format: functional, HepG2
# Details: tested at 10 uM
row,Compound,INHIBITION
1,COc1nonc1NCn1nc(C)cc1C,39.7%
2,Cc1ncc(-c2ccnc(N3CCCCCC3)n2)c(-c2cccnc2)n1,12.7%
3,COc1ccc(OCc2cc(C(=O)N3CCCCO3)n[nH]2)c(Cl)c1,-9.42%
4,Cc1cn2nc(N(C)C3CCCN(c4cccnn4)C3)sc2n1 (stereo not given),11.5%
5,CS(=O)(=O)Cc1ccc(C(=O)N2CCCC(n3cncn3)C2)o1 (stereo not given),25.8%
6,CN1CCN(c2nsc(-c3cccnc3)c2C#N)CC1,62.3%
7,CC(=O)Nc1nc(CN2CCCCC2Cn2cccn2)cs1 (stereo not given),-15.8%
8,CCOCCCC(=O)N1CCCC1c1nc(-c2ccccc2F)c[nH]1 (stereo not given),29.5%
9,COc1cccc(C2c3c(n[nH]c3C)N=C3COC(=O)C32)c1OC (stereo not given),-7.77%
10,c1cc(N2CCOCC(Cc3ccc4[nH]ccc4c3)C2)ncn1 (stereo not given),3.91%
11,Cc1c(C(=O)N2CCC2)nnn1-c1ccc2ncccc2c1,-24.8%
12,Cc1c(C2CCOC(C)(C)C2)nc(N)c(C#N)c1-c1ccc(O)cc1 (stereo not given),30.1%
13,Cc1cc(C2CCCN(CCCS(C)(=O)=O)C2)n[nH]1 (stereo not given),11.9%
14,Cc1occc1C(=O)NCC(=O)NCCOc1cccc(Cl)c1,-10.6%
15,COc1ccnc(N2CCN(C(C)c3nc(C)no3)CC2)n1 (stereo not given),22.6%
16,Clc1ccc(OCCCN2CCOC(Cn3cncn3)C2)cc1 (stereo not given),66.2%
17,O=C(c1cnccn1)N1CCC2(CC1)C(=O)NCC2c1ccccc1 (stereo not given),49.7%
18,CCS(=O)(=O)N1CCCn2cnc(COc3cccnc3)c2C1,14.6%
19,CCOCC1CN(Cc2nccs2)Cc2nn(CC3CC3)cc21 (stereo not given),11.4%
20,CCC[C@H]1CN(S(C)(=O)=O)C[C@@H]1NC(=O)COC(C)C,34.9%
21,CC(C)CC(NC(=O)CSc1ccc(F)c(Cl)c1)C(=O)O (stereo not given),75.8%
22,COc1ccc(C2=CCN(C(=O)CN(C)CC(C)C#N)CC2)cc1 (stereo not given),46.5%
23,Cc1ccc(F)cc1S(=O)(=O)NCc1[nH]ncc1Br,1.62%
24,NC(=O)c1cccc2nc([C@H]3CCN(Cc4ccccn4)C3)[nH]c12,66.6%
25,CCCc1cnc(C)nc1N1CCC(Cn2cc(C(C)O)nn2)CC1 (stereo not given),17.5%
26,Cc1ncsc1CN1C[C@H](C(=O)N2CCCO2)[C@@H]2CCO[C@@H]2C1,25.1%
27,COc1ccc(S(=O)(=O)N[C@H]2CN(C(C)=O)C[C@@H]2C2CC2)cc1C,9.63%

row,Compound,INHIBITION
1,CC(=O)N1[C@H](Cn2cncn2)C[C@@H]2CN(Cc3ccccn3)CC[C@@H]21,34.1%
2,Cc1nn(C)c(C)c1CCC(=O)N1CCCC(n2cncn2)C1 (stereo not given),27.6%
3,Cc1cc(C)c2c(c1)C1(CC(=O)Nc3c1cnn3C(C)C)C(=O)N2 (stereo not given),-20.5%
4,Cn1cc(CN2CCCC23CCN(C(=O)c2ccccn2)CC3)cn1,-17.1%
5,Cc1c(C(=O)N2C[C@@H](CN(C)CCO)[C@@H](CO)C2)sc2ccccc12,32.1%
6,Cc1ccc(C(=O)NCCS(=O)(=O)N2CCSCC2)n1C,-28.9%
7,O=C(O)c1cc(-c2cn[nH]c2)cc(S(=O)(=O)N2CCSCC2)c1,-4.927%
8,Cc1[nH]ncc1CCCNC(=O)Nc1ccccc1,24.6%
9,CN(Cc1cccnc1)CC1(O)CCCN(CC(C)(C)C)C1=O (stereo not given),44.7%
10,CCc1nc(CN2CCOC(Cn3nc(C)cc3C)C2)no1 (stereo not given),-0.219%
11,CCOC1CCN(C(=O)NCCN(C)C(=O)OC(C)(C)C)CC1,58.2%
12,COc1ccc(F)c(CN2CCCC(O)(CNCC(C)(C)C)C2=O)c1 (stereo not given),71.7%
13,COCC(=O)N1CCC2(CCc3ccc(F)cc32)CC1,-30%
14,COCc1nc(C(=O)NS(=O)(=O)c2ccc(OC)c(C)c2)cs1,52.6%
15,CC(NCCCc1cnn(C)c1)c1ccc(Cl)s1 (stereo not given),51.7%
16,CCC(CC)C(=O)NCc1cn2cc(Br)ccc2n1,50%
17,CN(Cc1noc(C2CC2)n1)C1CCN(Cc2cccc(F)c2F)C1 (stereo not given),-31.96%
18,COc1ccc(C2CCCN2c2nnc(C)s2)c(OC)c1 (stereo not given),15.5%
19,N#Cc1ccc(OC2CCN(C(=O)c3cncc(Br)c3)CC2)nc1,54.5%
20,CN(C)C(=O)C1CCCN1CCCNC(=O)c1cccc2[nH]ncc12 (stereo not given),23.2%
21,O=C(C1NCCc2[nH]cnc21)N1CCC2(C=Cc3ccccc32)CC1 (stereo not given),53%
22,O=C(NCCNS(=O)(=O)C1CCCCC1)c1ccccc1,15.4%
23,c1ccc2c(c1)cnn2CCCNC1CCOC2(CCOCC2)C1 (stereo not given),-9.39%
24,O=C(COc1ccccc1)N1CCC[C@]2(C[C@@H](OCC3CC3)CO2)C1,27.6%
25,COCCn1ccc(=O)c(OCC(=O)Nc2ccccc2)c1C,-93.2%
26,Cc1n[nH]c(C)c1-c1nccnc1CC1CCNC1 (stereo not given),25%
27,COC(=O)Nc1ccc(CNc2cncc(-n3cccn3)n2)cc1,3.73%

row,Compound,INHIBITION
1,Cc1c(C)n(Cc2ccncc2)c2nc3c(c(N)c12)CCCCCC3,77.6%
2,CCS(=O)(=O)N1CCC2(CC1)c1ncc(-c3cccnc3)n1CCN2C,24.9%
3,O=S(=O)(NCc1ccccc1)N1CCCN(c2ccncc2)CC1,71.3%
4,COCC(=O)N1CCC2(CC1)CNc1ccc(F)cc12,5.63%
5,COCCn1cnnc1CN(C)c1nc(N)ncc1C,0.897%
6,CC(C)OCCS(=O)(=O)N1CCN(Cc2cccn2C)CC1,4.1%
7,O=C(CN1CCCCC1)Nc1cc(C(F)(F)F)ccc1-n1cccc1,9%
8,Cc1ccc(CN2CC[C@H]3C(=O)N(Cc4cccnc4)CCO[C@H]3C2)o1,33.4%
9,Cc1nccn1C1CCCN(C(=O)c2cccc(S(C)(=O)=O)c2)C1 (stereo not given),19.5%
10,CNCC(=O)N1CCC(c2cccc(Oc3ccccc3)n2)CC1,29.5%
11,O=S(=O)(c1cc(F)ccc1N1CC(n2cccn2)C1)C(F)(F)F,26.8%
12,O=C(NCCN1CCOCC1)NCc1ncc(-c2ccccc2)o1,2.37%
13,O=C(O)c1cn(CC2CCCN(c3cnc4ccccc4n3)C2)nn1 (stereo not given),6.24%
14,O=C(NCCc1ccccc1)NCC(O)c1cccc(F)c1 (stereo not given),-27%
15,CC(C(=O)Nc1ccc2ccccc2c1)N1CCC(n2ccnc2)CC1 (stereo not given),48.8%
16,Cc1cccc(COCC2c3nnn(C)c3CCN2Cc2ccoc2)n1 (stereo not given),-5.08%
17,CCc1nccn1CC(=O)N1C[C@@H]2CC[C@H]1CN(C(=O)N(C)C)C2,-19.7%
18,Cc1ccc2c(n1)N(Cc1cccnc1)CCN(Cc1cnn(C)c1)C2,30.5%
19,Cc1cnn(CCNCC(=O)N2CCN(c3ccccn3)CC2)c1,-0.613%
20,Cc1ccc(-c2nc(CN3CCOC(CN(C)C)C3)co2)cc1 (stereo not given),58.5%
21,COCCO[C@@H]1CCN(C(=O)c2ccc(C)o2)[C@@H]1Cc1cnn(C)c1,21.6%
22,COCCC(=O)N1CCN(CC(C)C)c2nc(C)ccc2C1,7.24%
23,O=C(NCCN1CCCCC1)C(c1ccccc1)N1CCCC1 (stereo not given),-22.1%
24,CC(C)n1cc(C(=O)NCCc2cn3ccsc3n2)cn1,8.48%
25,COc1ccc(CN2CCO[C@H]3[C@H](OCc4ccncc4)CC[C@@H]32)cc1,90.1%
26,COc1cnc(CSc2nnc(C)s2)cc1OCC(N)=O,34.2%
27,CCC(=O)Nc1nnc(CCOc2ccccc2)s1,-17.2%

row,Compound,INHIBITION
1,c1cncc(-c2ccc3c(c2)C2(CC3)CCN(c3nncs3)CC2)c1,76.8%
2,Cc1c(NC(=O)CN2CCN(C3CCCC3)C(=O)C2)cnn1C,7.85%
3,Cc1cccc(CN2CCC3(CCCN(C(=O)NC(C)C)C3)C2=O)n1 (stereo not given),8.67%
4,Cc1cccc(-c2noc(CN3CCC(N4CCNC4=O)CC3)n2)c1,41.1%
5,Cc1ncsc1CNC(=O)N(CCCO)C1CCc2ccccc21 (stereo not given),-7.35%
6,CS(=O)(=O)NCc1cnc2n1CCN(Cc1ccco1)CC2,38.5%
7,COc1ncccc1CNC(=O)Nc1cccnc1N1CCCC1,43.3%
8,O=C(NCc1cn2c(n1)CN(Cc1ccncc1)CC2)C1CCC1,43.9%
9,O=C(CSc1ccc2c(c1)OCCO2)NS(=O)(=O)c1ccccc1F,68.2%
10,c1cncc(N2CCCn3nnc(COCC4CC4)c3C2)c1,20.6%
11,O=C(Cc1ccccn1)N1CCc2c(O)nc(-c3cnccn3)nc2C1,52%
12,CC(CNS(=O)(=O)c1cccc(Cl)c1)N1CCN(C)CC1 (stereo not given),46.4%
13,CCCn1cc(NC(=O)c2cccc(CN3CC=CC3)c2)nn1,-57.5%
14,O=C(Nc1cccnc1N1CCSCC1)c1ccc2c(c1)CCC2,38.6%
15,Cc1cscc1C(=O)N1CCCC1CC(=O)c1cnn(C)c1 (stereo not given),12.7%
16,Cc1nc(N(C)C)nc(C)c1NC(=O)c1ccccc1F,64.3%
17,OC(CNCCc1nnc2ccccn12)c1ccc(F)c(F)c1 (stereo not given),-55.3%
18,O=C(O)c1c(NC2CCC2)ncc2c1CCN(C1CCOC1)C2 (stereo not given),11.3%
19,CCO[C@@H]1CC[C@H]2[C@H]1OCCN2S(=O)(=O)C1CC1,2.59%
20,O=C(NCC1CCOCC1)[C@@H]1C[C@@H]2[C@@H](CCN2Cc2nccs2)O1,21.1%
21,O=C1NCCCCC1SCc1coc(-c2ccc(F)cc2)n1 (stereo not given),82.7%
22,O=C(NC1CCC1)[C@H]1C[C@H]2CN(CC3CC3)C[C@@H]1O2,65.3%
23,Cc1cnn(CCNCc2ccc(OCC(N)=O)cc2)c1,-41.1%
24,O=C(c1ccccc1)N1C[C@H]2CC[C@@H](C1)N(Cc1cc(F)ccc1Cl)C2,25%
